# Measurements as given in PubChem BioAssay.
# Calls of active or inactive are those of the source.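 Rule for the calls: active = viability increase at or above a cutoff of the median across tested compounds plus 3 SD (cut at about 8.5% in these data, passing the limit was not always enough); inconclusive = some gains above the cutoff, reason not given; inactive = the rest.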
# Test: doxorubicin toxicity protection in MRP-1 cells – H69AR cells, CellTiter-Glo, duplicate, MRP-1 activator project, pilot screen (AID 807);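 note: compound pretreatment 18-22 h then 72 h combined with doxorubicin; 0% = doxorubicin alone and 100% = vehicle without doxorubicin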
# Settings: H69AR viability with doxorubicin, CellTiter-Glo luminescence; at 10 µM; active compounds read high
row,SMILES,viability increase
1,CCCCn1c(CNC(=O)c2cccs2)nc2ccccc21,-3.7% (inactive)
2,COC(=O)C1=C(C)NC(=O)CC1c1cccc(Cl)c1Cl (stereo not given),-1.92% (inactive)
3,Cn1c(Cn2c(=O)sc3ccccc32)nnc1SCC(=O)NCCc1ccccc1,-0.09% (inactive)
4,Cc1ccccc1S(=O)(=O)Cc1ccc(C(=O)N2CCN(C3CCCCC3)CC2)o1,-1.48% (inactive)
5,Cn1c(C(=O)NC2CCCCC2)cc2c(=O)n(C)c3ccccc3c21,-1.7% (inactive)
6,O=c1oc(-c2cccs2)nc2sc3c(c12)CCCCC3,1.51% (inactive)
7,CN(C)C(=O)N1CCC(C(=O)NCc2ccc(F)cc2)CC1,-1.51% (inactive)
8,Cc1cc(Nc2c(C)cccc2C)n2nc(C)nc2n1,-0.85% (inactive)
9,O=C1CC(Nc2ccc(N3CCOCC3)cc2)C(=O)N1c1ccccc1F (stereo not given),-2.99% (inactive)
10,COc1cc(NC(=O)c2cc(C(C)C)on2)cc(OC)c1OC,-1.85% (inactive)
11,CN(C)CCNC(=O)c1ccc2c(c1)N(Cc1ccc(F)cc1)CCS2,-6.05% (inactive)
12,c1ccc2c(c1)nc1n2CCN1CCNC1CCCCC1,-1.96% (inactive)
13,COC(=O)c1ccsc1NC(=O)C1=COCCO1,-0.42% (inactive)
14,c1coc(-c2nc(-c3ccco3)c(-c3ccco3)nc2-c2ccco2)c1,-2.54% (inactive)
15,COc1cc2c(cc1OC)CN(C(=O)C(C)(C)C)CC2,0.45% (inactive)
16,CCOCN(C(=O)Cn1c(CO)nc2ccccc21)c1c(C)cccc1CC,-3.12% (inactive)
17,CC(C)OC(=O)c1nnc(Cc2ccc(F)cc2)o1,2.12% (inactive)
18,CN(C)Cc1c(O)ccc2occ(C(O)c3ccccc3)c12 (stereo not given),-3.71% (inactive)
19,COc1ccc(N2CCN(C3CC(=O)N(C)C3=O)CC2)cc1 (stereo not given),-0.79% (inactive)
20,CC1CCN(c2nc(-c3ccncc3)nc3ccccc23)CC1,-5.28% (inactive)

row,SMILES,viability increase
1,Clc1ccccc1OCCN1CCCCC1,0.57% (inactive)
2,CCOC(=O)C1=C(C)NC(C)=C(C(=O)OCC)C1C(=O)O,-3.51% (inactive)
3,CC(=O)Nn1cc2c(=O)n(C)c(=O)n(C)c2c1,0.99% (inactive)
4,CCc1nnc(NC(=O)CCN2C(=O)CCC2=O)s1,0.69% (inactive)
5,C/C(NCCN1CCOCC1)=C(\C#N)C(N)=O,-0.51% (inactive)
6,COc1ccc(CCNC(=O)CCn2c(=O)oc3ccccc32)cc1OC,-0.1% (inactive)
7,Cc1ccc(-c2nc(CS(=O)(=O)CC(=O)N3CCc4ccccc4C3)c(C)o2)cc1,-2.25% (inactive)
8,Cc1ccc(-c2nn3c(C)nnc3s2)cc1NC(=O)c1ccc(OC(C)C)cc1,-4.84% (inactive)
9,COc1ccc(C(=O)Nc2nncs2)cc1S(=O)(=O)N1CC(c2ccccc2)CC1=O (stereo not given),0.31% (inactive)
10,CC(C)CC(NS(=O)(=O)c1ccc2c(c1)oc(=O)n2C)C(=O)NC1CCCc2ccccc21 (stereo not given),-6.23% (inactive)
11,O=C(NCc1cccs1)C1CCN(S(=O)(=O)c2cccc3cccnc23)CC1,-0.65% (inactive)
12,Cc1sc2ncnc(NCc3ccco3)c2c1C,-6.03% (inactive)
13,CC(=O)Oc1cccc(N2C(=O)C3C(C2=O)C2C=CC3C23CC3)c1 (stereo not given),-0.99% (inactive)
14,Cc1cc(N2C(=O)C3CC=CCC3C2=O)cc(C)c1Br (stereo not given),-1.05% (inactive)
15,Cn1c(C(=O)N2CCC(C(N)=O)CC2)cc2c(=O)n(C)c3ccccc3c21,-0.97% (inactive)
16,COc1ccccc1N1CCN(C(=O)c2sc3nc(-c4ccc(F)cc4)cn3c2C)CC1,-1.57% (inactive)
17,CC(C)CNS(=O)(=O)c1ccc(S(=O)(=O)N2CCN(CCC#N)CC2)cc1,-0.2% (inactive)
18,CCCN1Cc2cccc(C(=O)Nc3ccc4c(c3)OCCO4)c2C1=O,0.47% (inactive)
19,CCOC(=O)CN1CC23C=CC(O2)C(C(=O)NC2CCCCCC2)C3C1=O (stereo not given),-2.93% (inactive)
20,Cc1nnc(NC(=O)CSc2nnc(Cc3cccn3C)n2C)s1,-0.3% (inactive)
